Compound activity deposited in PubChem BioAssay by National Center for Advancing Translational Sciences (NCATS).
An excerpt weighted towards active compounds, which were near 4.7% of everything screened.
D1 antag: human D1 dopamine receptor antagonism; P21728; AID 504652; activity change, negative = inhibition, % at 10 µM; actives 3.2% (n = 360,000); HEK293 TREx D1 cells, calcium flux, dopamine EC80; active compounds read low; in the data active means activity change below about -30%; further: on the % scale 0 is the no-effect control and ±100 the full control effect
Target sequence (P21728 whole entry, looked up): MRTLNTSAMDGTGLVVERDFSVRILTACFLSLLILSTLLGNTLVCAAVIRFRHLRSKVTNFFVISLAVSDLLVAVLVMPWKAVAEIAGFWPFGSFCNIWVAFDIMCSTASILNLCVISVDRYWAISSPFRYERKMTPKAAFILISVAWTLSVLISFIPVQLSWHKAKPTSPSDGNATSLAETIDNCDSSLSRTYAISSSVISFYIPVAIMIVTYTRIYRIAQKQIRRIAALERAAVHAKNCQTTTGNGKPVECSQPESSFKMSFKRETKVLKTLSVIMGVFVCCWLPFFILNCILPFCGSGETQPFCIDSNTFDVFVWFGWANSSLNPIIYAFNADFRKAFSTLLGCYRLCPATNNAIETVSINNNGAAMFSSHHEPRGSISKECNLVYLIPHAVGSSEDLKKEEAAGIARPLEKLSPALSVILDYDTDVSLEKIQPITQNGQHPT
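Inducible Hek293 Trex D1 cells (tetracycline, overnight, 30 C). Calcium dye 30–90 min RT. Antagonist mode: EC80 dopamine added after 180 s compound read.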
TRHR ag: activates the human TRH receptor; activation, % at 2 µM; actives 0.18% (n = 360,000); AID 493084; TRHR cells, calcium flux fluo-8, FDSS agonist mode; P34981; further: 0% is about no effect
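TRHR-expressing cells, plated overnight in medium with 10% serum, were loaded with fluo-8 calcium dye at room temperature. After a 10 s baseline, library compound was pin-added and calcium release was recorded kinetically (ex 480/em 530) as agonist response.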
D1 potentiator: enhances dopamine response at the human D1 receptor; actives 0.036% (n = 360,000); potentiation, % at 10 µM; AID 504651; HEK293 TREx D1 cells, calcium flux, dopamine EC20 potentiation; in the data active means potentiation above about 30%; further: 0% is about no effect
D1 agonist: activates the human D1 dopamine receptor; HEK293 T-REx D1 cells, calcium flux, agonist mode; activation, % at 2 µM; actives 1% (n = 360,000); AID 504660; P21728; further: 0% is about no effect
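Inducible HEK293 T-REx D1 cells, force-coupled to calcium signalling, were plated at 4000 cells/well with tetracycline and held overnight at 30 C. After no-wash calcium dye loading, compound-evoked calcium rise over 180 s flagged agonists.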
TRHR PAM: TRH receptor (human) allosteric enhancement; enhancement, % at 2 µM; TRHR cells, fluo-8 calcium fluorescence, EC20 TRH enhancement; P34981; actives 0.66% (n = 360,000); AID 493056; in the data active means enhancement above about 30%; further: 0% is about no effect
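Enhancer read-out: after compound pinning and an initial kinetic agonist-mode read, an EC20 of TRH (10 nM final) was injected and fluo-8 calcium signal (Ex 480/Em 530) followed at 1 s/cycle for 100 cycles in TRHR-expressing cells.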
Starred values were filed as active, the others as inactive; ! = a repeat was not active. Unless noted, no stated cut-off is given here; in the data, active means activation above about 30%; inactive means the rest.

SMILES	D1 antag	TRHR ag	D1 potentiator	D1 agonist	TRHR PAM
Cn1c(=O)oc2cc(S(=O)(=O)NCCC(=O)Nc3ccc(F)c(Cl)c3)ccc21	-6.3	1.0	-2.2	2.2	0.7
COc1ccc(CCN(C)C2CCCN(S(=O)(=O)c3ccccc3F)C2)cc1OC (configuration not stated)	-31.8*	-0.2	-4.7	3.0	0.5
CCOc1ccc(-c2c(C(=O)N/N=C/c3ccco3)nnn2-c2nonc2N)cc1	25.2	-0.5	-4.6	29.2	6.1
COC(=O)c1c(C(=O)OC)c(C)n(Cc2ccco2)c1C	-68.4*	0.3	-5.4	1.5	13.4
O=C(CCCOc1ccc(Cl)cc1Cl)NNC(=O)c1ccc(NC(=O)c2ccccc2)cc1	6.9	-1.3	2.2	10.6	1.4
CC(=O)Nc1ccc(Sc2ccccc2C(=O)Nc2ccc(F)cc2)cn1	-7.7	4.1	1.9	46.2*	0.7
CCn1cnc2c(Nc3cc(F)cc(F)c3)nc(C(=O)COc3c(F)c(F)cc(F)c3F)nc21	-3.8	-1.2	-6.3	0.7	-3.6
CCCC(=O)C1=C(O)C(C(=O)OC)C(C)(C)CC1=NCc1ccccc1 (configuration not stated)	1.1	0.0	-7.2	1.3	-1.7
COc1ccc(C2CC(c3ccccc3)=NN2C(=O)CCC(=O)O)cc1 (configuration not stated)	0.8	1.2	-3.5	2.1	32.8*
FC(F)(F)c1cc(Cl)c2nnc(-c3ccccn3)n2c1	-8.3	-0.6	2.2	1.5	2.4
O=C(CCC(=O)Nc1ccccc1)N/N=C/c1ccncc1	-6.0	-0.9	-3.6	5.2	13.7
CCOc1ccc(S(=O)(=O)Nc2ccc(C(=O)N3CC(C)OC(C)C3)cc2)cc1 (configuration not stated)	1.6	3.9	4.1	30.8*	3.3
COc1ccccc1NC(=O)NCCN1CCN(c2cccc(Cl)c2)CC1	-39.8*!	0.3	-1.3	3.7	7.6
COc1ccc(C2CC(c3ccccc3)=NN2C(=O)COC(=O)C2CC2)cc1 (configuration not stated)	-6.0	0.8	-1.4	11.6	1.8
Cc1oc2ccc(NS(=O)(=O)c3ccc(F)cc3)cc2c1C(=O)O	16.3	0.9	3.4	-0.9	2.4
CC(=O)NS(=O)(=O)c1ccc(N=NN2CCOCC2)cc1	-57.1*	-0.7	-6.3	0.1	-22.5
O=C1CCC(=O)N1CN(Cc1ccco1)CN1C(=O)CCC1=O	-77.4*	0.0	-6.3	1.0	-7.3
CCc1cccc(NC(=O)CSc2ncc3c(n2)-c2cc(Cl)ccc2N(C)S3(=O)=O)c1	29.2	0.4	0.5	5.3	1.1
Cc1ccc(S(=O)(=O)NC(=O)COc2cc(C)ccc2C(C)C)cc1	-44.5*	-1.2	3.2	7.8	-10.8
COc1ccc2c(C)c(CCC(=O)NCc3ccccc3Cl)c(=O)oc2c1C	-12.8	-0.6	-1.5	6.6	-5.4
Cn1c2ccsc2c2ncn(Cc3ccc(F)cc3)c(=O)c21	1.7	-0.2	-1.8	2.7	36.0*
CCOC(=O)C1=C(COC(=O)c2cc(OC)c(OC)cc2[N+](=O)[O-])NC(=O)NC1C (configuration not stated)	-11.5	0.1	-1.7	1.9	3.7
COC(=O)Nc1ccc(S(=O)(=O)N2CCCc3ccccc32)cc1	-38.4*	0.0	-1.9	5.0	-3.0
O=C(Nc1ccc(Oc2cccnc2)cc1)c1ccc([N+](=O)[O-])cc1	-31.0*	-0.3	-8.6	36.7*	7.7
COc1ccc(NC(=O)C(NC(=O)C2CCC(C)CC2)C(C)C)cc1 (configuration not stated)	11.4	0.0	0.0	-0.1	-1.1
CSc1cccc(NC(=O)CN2CCN(Cc3ccccc3C)S2(=O)=O)c1	0.1	-0.3	-2.5	4.0	2.8
CC(C)N1C(=O)S/C(=C\c2ccc(-c3ccc(Cl)c(C(=O)O)c3)o2)C1=O	5.1	-2.1	-3.9	2.4	5.4
O=C(NCCc1ccccc1F)C1CCCN1S(=O)(=O)c1ccc2ccccc2c1 (configuration not stated)	-52.9*	-0.1	-15.3	40.8*	-0.8
COc1ccccc1CNC(=O)c1cc2c(s1)-c1ccccc1OC2	-19.9	0.4	-6.2	4.4	14.3
